Measured values from PubChem BioAssay (NCATS).
Inconclusive results are not listed. Some structures have more than one record in an assay (separate samples or runs), and their calls can disagree. Active and inactive are the calls of the source. Unless noted, the call rests on the fitted dose curve; in most records, active means well fitted curve in the direction sought with a large enough effect; inconclusive means small, poorly fitted or top-dose-only effect, or another doubt; inactive means no such curve, though single readings can be large; an effect the other way counts as inactive or inconclusive.

Columns and labels:
[1] = tested on: Zika virus NS2B-NS3 protease (linked construct); test: Primary screen NINDS Rhodamine qHTS for Zika virus inhibitors (AID 1347160); further: on the % scale 0 is the no-effect control and ±100 the full control effect; nearly all actives have a fitted effect of over 55% in size
Procedure, shortened: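 Rhodamine110-peptide cleavage (1.5 µM substrate) by 25 nM linked NS2B-NS3 enzyme at pH 8.0 (Tris, Tween 20), after 15 min RT preincubation with compounds; 15-min fluorescence change normalized to controls and Hill-fitted.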

[2] = target: Calcium and integrin-binding protein 1 (Homo sapiens) (UniProt Q99828); test: Primary qHTS for Identification of Calcium Integrin Binding Protein 1 (CIB1) Competitor (AID 1508620);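 further: GST tagged CIB1 binding a fluorescein labelled alphaIIb integrin peptide tracer; top concentration of the series differs between compounds; on the % scale 0 is the no-effect control and ±100 the full control effect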
Procedure, shortened: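 Fluorescence polarization competition: GST-tagged CIB1 (1 uM final) preincubated with compound 15 min at room temperature, then FITC-labelled alphaIIb peptide (100 nM final) added. After 15 min at room temperature, polarization read at Ex 480/Em 540.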

[3] = Primary qHTS for inhibitors of nuclear receptor binding SET domain protein 2 (NSD2) in an isogenic RCH-ACV NSD2 p.E1099K mutant (9B) (AID 1645876); further: nearly all actives have a fitted effect of over 70% in size; further: potency means the concentration at half of the fitted maximal effect; on activity change, negative = viability loss: on the % scale 0 is the no-effect control and ±100 the full control effect
[4] = Primary qHTS for inhibitors of nuclear receptor binding SET domain protein 2 (NSD2) in an RCH-ACV wild type WT cells (2C) (AID 1645877); further: potency means the concentration at half of the fitted maximal effect; nearly all actives have a fitted effect of over 70% in size
[5] = target: Glutathione peroxidase 1 (Homo sapiens) (UniProt P07203); test: Primary qHTS Assay for Inhibitors of Recombinant Selenoprotein Glutathione Peroxidase 1 (GPX1) (AID 1845191); further: nearly all actives have a fitted effect of over 65% in size
Procedure, shortened: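 GR-coupled readout: NADPH consumption tracked by fluorescence, ex 340/em 450 nm, at t=0 and after 15 min at RT. Final mix 10 nM GPX1, 1 mM GSH, 0.5 mM CHP, 0.5 mM NADPH, 100 nM GR, 0.01% BSA, following 30 min enzyme–compound preincubation.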

[6] = target: Phospholipid hydroperoxide glutathione peroxidase GPX4 (Homo sapiens) (UniProt P36969); test: Primary qHTS Assay for Inhibitors of Recombinant Selenoprotein Glutathione Peroxidase 4 (GPX4) (AID 1845192); settings: outcome: dose series up to 50 µM unless noted; further: nearly all actives have a fitted effect of over 65% in size
Procedure, shortened: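 Steps: GPX4 plus compound, 30 min RT; add GR/GSH/NADPH master mix; start with cumene hydroperoxide; read 340/450 nm fluorescence at 0 and 15 min. Finals were 200 nM GPX4, 1 mM GSH, 0.5 mM CHP, 0.5 mM NADPH, 100 nM GR.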

[7] = target: Luciferin 4-monooxygenase (Photinus pyralis) (UniProt P08659); test: Primary firefly luciferase (FLuc) qHTS assay for identification of artifact compounds. (AID 1845220); further: nearly all actives have a fitted effect of over 60% in size
Procedure, shortened: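 Enzymatic FLuc inhibition assay: compounds pre-exposed to luciferin/ATP (10 uM each) for 15 min, then purified P. pyralis enzyme at 10 nM added. Read-out: luminescence at 5 min.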

[8] = tested on: Nanoluciferase (engineered Oplophorus gracilirostris luciferase); test: Primary Nanoluciferase (NLuc) qHTS assay for identification of artifact compounds. (AID 1845222);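 further: NLuc secreted into diluted conditioned medium of S16 cells; 0% = DMSO and -100% = no enzyme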
Procedure, shortened: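 S16 cell supernatant NLuc, 1:55; cpds qHTS; 15 min RT dark; Nano-Glo substrate 1:100, 5 min; luminescence; Hill fit of % inhibition.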

[9] = Primary redox qHTS assay for identification of artifact compounds. (AID 1845223); further: potency means the concentration at half of the fitted maximal effect
Procedure, shortened: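 Redox-cycling detection via DTT (250 uM final) oxidation coupled to Amplex Red (25 uM)/HRP (250 mU/mL) in HBSS. 15 min preincubation plus 30 min after DTT, room temperature. Ex/Em 525/598 nm; 4-parameter Hill fit against DMSO and 10 uM DA3003.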

HeLa = test: Primary qHTS to identify gynecologic anti-cancer compounds using libraries of approved drugs and bioactive compounds (AID 1345084); settings: Gynecologic cancer cell panel viability, ATPlite luminescence, 48 h; series mostly up to 57.5 µM; further: on the % scale 0 is the no-effect control and ±100 the full control effect; nearly all actives have a fitted effect of over 55% in size
Procedure, shortened: (§1)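 Cells, 1,000 per well, plated 16 h, then exposed 48 h at 37 C to compounds. Viability by ATPlite luminescence after 15 min at room temperature.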

JEG-3 = test: as above; settings: Gynecologic cancer cell panel viability, ATPlite luminescence, 48 h; series mostly up to 57.5 µM
Procedure, shortened: as §1

Tov-21-G = test: as above; settings: Gynecologic cancer cell panel viability, ATPlite luminescence, 48 h; series mostly up to 57.5 µM
Procedure, shortened: as §1

Tov112D = test: as above; settings: Gynecologic cancer cell panel viability, ATPlite luminescence, 48 h; series mostly up to 57.5 µM
Procedure, shortened: as §1

OV90 = test: as above; settings: Gynecologic cancer cell panel viability, ATPlite luminescence, 48 h; series mostly up to 57.5 µM
Procedure, shortened: as §1

C33A = test: as above; settings: Gynecologic cancer cell panel viability, ATPlite luminescence, 48 h; series mostly up to 57.5 µM
Procedure, shortened: as §1

Es-2 = test: as above; settings: Gynecologic cancer cell panel viability, ATPlite luminescence, 48 h; series mostly up to 57.5 µM
Procedure, shortened: as §1

Hek293T = test: as above; settings: Gynecologic cancer cell panel viability, ATPlite luminescence, 48 h, control line for the selectivity index; series mostly up to 57.5 µM
Procedure, shortened: as §1

[10] = Primary fluorescence-based thiol-reactive (MSTI) qHTS assay for identification of artifact compounds. (AID 1845221); further: nearly all actives have a fitted effect of over 65% in size; further: potency means the concentration at half of the fitted maximal effect
Procedure, shortened: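 MSTI probe at 4 uM final in 2% DMSO/PBS pH 7.4; compounds, 1 h at room temperature in dark. Fluorescence Ex/Em 525/598 nm, normalised to Acetyl-MSTI and MSTI, fitted to 4-parameter Hill.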

[11] = qHTS drug screen for cell cycle checkpoint inhibitors in PARPi-resistant BRCA-mutant ovarian cancer cell lines. (AID 1963452; calls by dose curve); settings: PEO1/OlaR viability, CellTiter-Glo luminescence, 96 h, stronger effect = lower value
Procedure, shortened: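 PEO1, PEO4 and PEO1/OlaR ovarian cancer cells, 600 per well, exposed 96 h at 37C to a dilution series. Viability read by CellTiter-Glo luminescence, normalized to DMSO and empty wells; activity summarized as Z-AUC.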

CASKI = test: Primary qHTS to identify gynecologic anti-cancer compounds using libraries of approved drugs and bioactive compounds (AID 1345084); settings: Gynecologic cancer cell panel viability, ATPlite luminescence, 48 h; series mostly up to 57.5 µM; further: on the % scale 0 is the no-effect control and ±100 the full control effect; nearly all actives have a fitted effect of over 55% in size
Procedure, shortened: as §1

Chain of Phospholipid hydroperoxide glutathione peroxidase GPX4 (Homo sapiens) (P36969 whole entry, looked up): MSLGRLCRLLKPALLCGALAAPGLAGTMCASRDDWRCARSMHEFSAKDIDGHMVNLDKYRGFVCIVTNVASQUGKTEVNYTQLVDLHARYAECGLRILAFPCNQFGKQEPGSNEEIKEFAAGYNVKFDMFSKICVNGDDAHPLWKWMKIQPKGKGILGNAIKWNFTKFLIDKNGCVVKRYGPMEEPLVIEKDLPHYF
Chain of Glutathione peroxidase 1 (Homo sapiens) (P07203 whole entry, looked up): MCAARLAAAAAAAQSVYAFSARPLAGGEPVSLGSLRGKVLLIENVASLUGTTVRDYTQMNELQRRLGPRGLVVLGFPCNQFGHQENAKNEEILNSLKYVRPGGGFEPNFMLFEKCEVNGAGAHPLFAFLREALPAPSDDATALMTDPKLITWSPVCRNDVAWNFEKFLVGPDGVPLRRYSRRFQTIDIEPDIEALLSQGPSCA
Chain of Calcium and integrin-binding protein 1 (Homo sapiens) (Q99828 whole entry, looked up): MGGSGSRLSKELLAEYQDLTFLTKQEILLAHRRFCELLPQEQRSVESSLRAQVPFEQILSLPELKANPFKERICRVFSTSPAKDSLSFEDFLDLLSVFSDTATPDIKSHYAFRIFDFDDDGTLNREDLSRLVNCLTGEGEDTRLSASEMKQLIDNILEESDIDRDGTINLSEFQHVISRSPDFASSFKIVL

CCOC(=O)c1cccc(CNc2ccc(N(C)C(=O)Nc3ccccc3)cc2)c1
active: Potency [3] 14.5 µM | Potency [4] 14.5 µM | Potency [9] 23.8 µM
inactive: Potency [1] | outcome [2] | Potency [5] | Potency [6] | Potency [7] | Potency [8] | Potency (HeLa) | Potency (JEG-3) | Potency (Tov-21-G) | Potency (Tov112D)

CC1CCCC(SCC(O)C(=O)O)CC(=O)c2c(O)cc(O)cc2CC(=O)O1 (centres undefined)
inactive: Potency [1] | outcome [2] | Potency [5] | Potency [6] | Potency [7] | Potency [8] | Potency [9] | Potency (HeLa) | Potency (JEG-3) | Potency (OV90) | Potency (Tov-21-G)
active: Potency [3] 6.32 µM | Potency [4] 3.55 µM

CCCCn1c(-c2ccccc2)nc(-c2ccccc2)c1CN(Cc1ccc2c(c1)OCO2)Cc1ccc2c(c1)OCO2
inactive: Potency [1] | outcome [2] | Potency [5] | Potency [6] | Potency [7] | Potency [8] | Potency [9] | Potency (C33A) | Potency (Es-2) | Potency (HeLa) | Potency (Hek293T) | Potency (JEG-3) | Potency (OV90) | Potency (Tov-21-G) | Potency (Tov112D)
active: Potency [4] 18.3 µM

CC(=O)C1=C(O)C2c3c[nH]c4cccc(c34)CC2C(C)(C)N(C)C1=O (centres undefined)
active: Potency [3] 18.3 µM | Potency [4] 14.5 µM | Potency [10] 3.36 µM
inactive: Potency [1] | Potency [6] | Potency [7] | Potency (HeLa) | Potency (Hek293T) | Potency (JEG-3) | Potency (OV90) | Potency (Tov-21-G) | Potency (Tov112D)

CC1CCC(n2c3cnccc3c3cnc(Nc4ccc5c(n4)CCN(C(=O)CO)C5)nc32)CC1 (centres undefined)
inactive: Potency [1] | outcome [2] | activity change, negative = viability loss [3] -24.3% [at 9.23 µM] | Potency [5] | Potency [6] | Potency [7] | Potency [10] | Potency [8] | Potency [9] | Z-AUC [11] 0.557 | Potency (C33A) | Potency (CASKI) | Potency (Es-2) | Potency (HeLa) | Potency (Hek293T) | Potency (JEG-3) | Potency (OV90) | Potency (Tov-21-G) | Potency (Tov112D)
active: Potency [3] 2.59 µM | Potency [4] 2.31 µM
1.18: Z-AUC ([11]; measured here: PEO1 parental Z-AUC)
0.34: Z-AUC ([11]; measured here: PEO4 Z-AUC)

CC(=O)N[C@@H](CC(=O)O)C(=O)N[C@@H](CCC(=O)O)C(=O)N[C@H](C(=O)N[C@@H](CC(=O)O)C(=O)Nc1ccc2c(C)cc(=O)oc2c1)C(C)C
active: Potency [3] 5.78 µM | Potency [4] 5.15 µM
inactive: Potency [1] | Potency [5] | Potency [6] | Potency [7] | Potency [8] | Potency (HeLa) | Potency (Hek293T) | Potency (JEG-3) | Potency (OV90) | Potency (Tov112D)

CC(C)CCC[C@@H](C)[C@H]1CC[C@H]2[C@@H]3CC=C4C[C@@H](OC(=O)NCCN(C)C)CC[C@]4(C)[C@H]3CC[C@]12C
inactive: Potency [1] | outcome [2] | Potency [6] | Potency [7] | Potency [10] | Potency [8] | Potency [9] | Potency (C33A) | Potency (Es-2) | Potency (HeLa) | Potency (Hek293T) | Potency (JEG-3) | Potency (OV90) | Potency (Tov-21-G) | Potency (Tov112D)
